# IDE inh: inhibits human insulin-degrading enzyme in HEK cells; FAbetaB cleavage, fluorescence polarization; inhibition, % at 5.59 µM; hit rate 0.41% among 320,000;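 active = percent inhibition above the average of all tested compounds plus 3 SD, set per screening campaign, cut at about 16% in these data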;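 note: IDE supplied by intact live HEK cells; FP after avidin binding of uncleaved biotin substrate so inhibition keeps polarization high; 0% = DMSO wells and 100% = 60 µM reference IDE inhibitor Ii1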
# IDE cell activ: IDE (human) activation, cell-based; P14735; HEK cells, FAbeta-B cleavage, fluorescence polarization; 0% vehicle, 100% cell-free pure enzyme wells; activation, % at 5.96 µM; hit rate 0.073% among 340,000;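 active = activation above the mean of all tested compounds plus 3 SD, set per screening campaign, cut at about 17% in these data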
# SKKanGAS inh: SKKanGAS growth inhibition | AID 1662 | S. pyogenes SKKanGAS, kanamycin growth, BacTiter-Glo, 6 h | inhibition, % at 7.5 µM | hit rate 1.3% among 300,000;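 active = mean replicate score, as percent of positive control median, at least 50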;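 note: strain carries kanamycin resistance gene driven by streptokinase promoter and grows in 40 µg/ml kanamycin; loss of luminescence reflects streptokinase promoter inhibition or plain growth inhibition; 0% = median of DMSO wells and 100% = positive control at its reference dose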
# Granule exo inh: lytic granule exocytosis inhibition. TALL-104 LAMP-1 surface exposure, flow cytometry; cells stimulated with thapsigargin and PMA. inhibition, % at 10 µM. hit rate 0.66% among 360,000;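 active = inhibition above about 55%, limit read from the data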
# PP1 counter: blocks human PP1-alpha phosphatase, a PP5 counter-screen. hit rate 0.9% among 320,000. purified PP1alpha, OMFP fluorescence. inhibition, % at 6.7 µM. P62136;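 active = inhibition above the mean inhibition of all tested compounds plus 3 SD, computed separately for each screening campaign, cut at about 15% in these data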
# Target sequence (P62136 whole entry, looked up): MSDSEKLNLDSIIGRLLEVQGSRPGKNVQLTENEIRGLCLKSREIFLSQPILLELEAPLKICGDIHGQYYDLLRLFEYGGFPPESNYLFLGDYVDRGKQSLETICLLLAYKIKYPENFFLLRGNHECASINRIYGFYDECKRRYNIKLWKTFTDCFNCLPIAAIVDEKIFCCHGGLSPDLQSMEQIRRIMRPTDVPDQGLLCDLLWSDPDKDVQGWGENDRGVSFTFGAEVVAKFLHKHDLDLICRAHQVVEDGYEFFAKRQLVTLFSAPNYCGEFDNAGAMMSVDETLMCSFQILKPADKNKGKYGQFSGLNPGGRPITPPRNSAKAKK
# PP5 inh: inhibitors of human protein phosphatase 5 (PP5); P53041; purified PP5c, OMFP substrate fluorescence; inhibition, % at 6.7 µM; hit rate 0.18% among 320,000; AID 1987;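 active = inhibition above the campaign's mean inhibition across all tested compounds plus 3 SD, cut at about 9.5% in these data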;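 note: 0% = DMSO only and 100% = 100 µM cantharidin control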
# Active calls of the source: *; nt = not tested or not shown. Hits are enriched below; roughly 2.8% of the tested compounds scored in any of these assays.
SMILES,IDE inh,IDE cell activ,SKKanGAS inh,Granule exo inh,PP1 counter,PP5 inh
COc1ccc(/C=N/NC(=O)Cc2csc(Nc3cccc(C(F)(F)F)c3)n2)cc1C,4,5,77*,-2,2,7
O=C(Nc1nc2ccccc2n1CCN1CCOCC1)c1cn(-c2ccccc2)nc1-c1ccccc1,4,3,85*,8,0,5
CC1(C(=O)NCCC#N)CCN1C(=O)CC(c1ccccc1)c1ccccc1 (centres undefined),nt,nt,nt,-6,nt,nt
COc1cc(OC)cc(-n2nnnc2SCC(=O)N2CCCC2)c1,3,0,-2,36,16*,2
O=C(Oc1c(Cl)cc(Cl)c2cccnc12)c1ccco1,-5,-2,85*,8,3,1
COc1ccccc1N(CC(=O)N(C)Cc1ccccc1)S(=O)(=O)c1cccs1,-1,-2,nt,-6,-3,-1
CCC(=O)N(CCC(Cc1ccccc1)c1ccc2c(c1)OCO2)Cc1ccccc1F (centres undefined),4,4,52*,12,8,0
Cc1cc2nnc(SCC(=O)Nc3cccc(S(=O)(=O)N4CCOCC4)c3)n2c2ccccc12,10,4,1,2,-3,2
Cc1cccc(Nc2ncnc3c2cnn3C)c1,8,-15,2,-7,0,3
CCOC(=O)c1ccc(NC(=O)c2nc[nH]c2C(=O)N[C@@H](Cc2ccccc2)C(=O)OC(C)(C)C)cc1,3,4,56*,-6,-4,7
Cc1ccc(OCc2cc(C(=O)N(C)Cc3cnc4ccccn34)no2)cc1C,12,-21,-19,0,4,0
Cc1ccc(S(=O)(=O)NCC(=O)NCCc2c[nH]c3ccccc23)cc1C,-11,6,2,-2,-1,1
O=S(=O)(Nc1cc2nc3ccccc3nc2n1Cc1ccccc1)c1ccc(Cl)cc1,9,-13,48,66*,13,10
COc1cc2c(cc1NC(=O)COC(=O)[C@@H](NS(=O)(=O)c1cccc(Cl)c1)C(C)C)oc1ccccc12,0,-3,34,-8,-3,2
CC(C)(C)S(=O)N1Cc2cc(C(=O)O)nc(-c3cccc(-c4cc5ccccc5o4)c3)c2[C@H]1CCO (some centres undefined),nt,nt,nt,-2,nt,nt
C=COCCNC(=S)N1CCOCCOCCN(C(=S)NCCOC=C)CCOCCOCC1,-4,3,-2,0,5,0
C/C(N)=C(/C#N)C(=O)CSc1nc2scc(-c3ccccc3)c2c(=O)n1C,3,4,62*,-3,6,1
O=C(O)c1cc(-c2ccc(/C=C3/SC(=S)N(Cc4ccccc4)C3=O)o2)ccc1Cl,nt,-10,nt,90*,nt,nt
CC(Oc1ccc(Cl)cc1Cl)C(=O)Nc1ccc(S(=O)(=O)Nc2cnc3ccccc3n2)cc1 (centres undefined),-3,nt,80*,nt,7,7
C[C@H]1[C@H](C)CC[C@]2(C)CC[C@]3(C)C(=CC[C@@H]4[C@@]5(C)CC[C@@H](O)[C@](C)(C(=O)O)[C@@H]5CC[C@]43C)[C@H]12,6,nt,102*,nt,-1,-1
Cc1ccc2nc3cc([N+](=O)[O-])cc([N+](=O)[O-])c3cc2c1,nt,-4,nt,63*,nt,nt
COc1ccc(S(=O)(=O)N2CCC(C(=O)NCc3cccnc3)CC2)cc1OC,-5,-3,3,-2,-4,-2
c1ccc2cc(C3OCC4(CCCC4)CO3)ccc2c1,nt,nt,nt,-2,nt,nt
CC(C(=O)NCCSCc1cccc(Cl)c1)N(c1ccccc1)S(C)(=O)=O (centres undefined),3,-2,-2,8,4,5
CC1(C)CC(=O)C(=Cc2cn(CCC#N)nc2-c2ccc(Cl)cc2)C(=O)C1,0,-3,-13,74*,5,-2
SMILES,IDE inh,IDE cell activ,SKKanGAS inh,Granule exo inh,PP1 counter,PP5 inh
O=C(CNc1cccc2ccccc12)N/N=C/c1ccc([N+](=O)[O-])o1,-1,-3,131*,-1,2,2
Cn1c(-c2c(N)n(C3CCCC3)c3nc4ccccc4nc23)nc2ccccc21,-3,-1,102*,3,-1,2
COc1ccc(-c2csc(NC(=O)c3ccc(C(C)(C)C)cc3)c2C(=O)O)cc1,8,nt,82*,nt,8,3
CCOC(=O)Cn1cc(/C=C/[N+](=O)[O-])c2ccccc21,1,-3,-9,-3,-5,3
COC(=O)C1=C(C)N(Cc2ccccc2)C(=NCc2cccc(C(F)(F)F)c2)N[C@H]1c1cccc(C(F)(F)F)c1,5,29*,nt,0,nt,nt
Oc1[nH]c2ccccc2c1N=Nc1nc2ccccc2s1,5,5,22,-2,1,4
COc1ccc(C2CC(=O)c3cnc(N4CCN(Cc5ccccc5)CC4)nc3C2)cc1 (centres undefined),5,4,56*,-4,-1,6
Nc1nc(CN2CCN(c3cccc(Cl)c3)CC2)nc(N2CCCc3ccccc32)n1,-1,1,91*,0,4,3
CC1CC(NC(=O)c2c(O)nc3sccn3c2=O)CC(C)(C)C1 (centres undefined),-1,4,50*,-10,12,1
Cc1ccc(C(=O)NC(=S)Nc2cccc3c(C)cc(C)nc23)cc1,7,7,79*,1,-5,3
Cn1c(=O)c([N+](=O)[O-])c(Cl)c2ccccc21,nt,2,-3,71*,nt,nt
CC(=O)Nc1ccc2[nH]c3ccccc3c2c1,3,3,-12,0,-3,2
Cn1c(-c2c(N)n(CCc3ccccc3)c3nc4ccccc4nc23)nc2ccccc21,2,-1,104*,4,2,4
Cc1ccc(/C=[N+](/C)[O-])cc1,-16,4,7,1,-6,1
Cc1nc(N/N=C\c2ccc3c(c2)OCO3)sc1C,1,0,53*,-7,1,2
O=C(CSc1nc(O)cc(=O)n1-c1ccc(Cl)c(Cl)c1)Nc1ccc(Cl)cc1Cl,1,-3,23,1,7,2
COc1cccc(Cl)c1NC(=O)N1CCN(c2ccnc3cc(Cl)ccc23)CC1,26*,-31,20,11,0,4
OC(COc1ccc2ccccc2c1Br)Cn1cnc(-c2ccccc2)c1 (centres undefined),4,-6,56*,6,6,6
COc1ccc(/C=N/OCC(=O)N=Nc2c(O)[nH]c3ccc(Br)cc23)cc1OC,7,-3,15,8,8,3
CCCCOc1cccc(C2C(C(=O)c3ccc(C)o3)=C(O)C(=O)N2c2nnc(C)s2)c1 (centres undefined),nt,-4,15,9,nt,nt
COc1ccc(CCC(=O)O)c(O)c1,0,3,3,-4,-7,0
Cn1nnnc1SCC(=O)Nc1nc(-c2ccccc2)c(-c2ccccc2)o1,1,2,59*,-3,14,1
CCC(=O)O[C@@H]1CC(=O)O[C@H](C)CC=CC=C[C@@H](O)[C@H](C)C[C@H](CC=O)[C@H](O[C@H]2O[C@H](C)[C@@H](O[C@H]3C[C@@](C)(O)[C@@H](OC(=O)CC)[C@H](C)O3)[C@H](N(C)C)[C@H]2O)[C@H]1OC,nt,nt,110*,nt,nt,nt
C=CC[C@@H](CC(=O)N(CCO)Cc1ccccc1)C(=O)N[C@@H](C)COC(=O)[C@@H](CC=C)CC(=O)OC(C)(C)C,6,3,nt,64*,nt,nt
